Drawing on PubChem BioAssay AID777 (Sanford-Burnham Center for Chemical Genomics, 2007), this text covers inhibition for 98 compounds.

Hit rate of the full screen: of about 96,000 compounds, about 19,000 (20%) were called active.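 The calls were made as follows: active = blocking of liver enzyme CYP2C9 beyond about 50% at 5 µM (limit read from the data); inactive = the rest.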 These entries were drawn from the full list.

As a reminder, the inhibition is the relative decrease from the control value, in per cent.

The target in the experiment is Cytochrome P450 2C9 (Homo sapiens) (UniProt P11712). Briefly: blockers of cytochrome P450 2C9 activity – biochemical, luminescence, ADME assay, primary screen (AID 777). The conditions noted are these: CYP2C9 Supersomes, luciferin-H conversion, at 5 µM, hits give high values.
Chain of Cytochrome P450 2C9 (Homo sapiens) (P11712 whole entry, looked up): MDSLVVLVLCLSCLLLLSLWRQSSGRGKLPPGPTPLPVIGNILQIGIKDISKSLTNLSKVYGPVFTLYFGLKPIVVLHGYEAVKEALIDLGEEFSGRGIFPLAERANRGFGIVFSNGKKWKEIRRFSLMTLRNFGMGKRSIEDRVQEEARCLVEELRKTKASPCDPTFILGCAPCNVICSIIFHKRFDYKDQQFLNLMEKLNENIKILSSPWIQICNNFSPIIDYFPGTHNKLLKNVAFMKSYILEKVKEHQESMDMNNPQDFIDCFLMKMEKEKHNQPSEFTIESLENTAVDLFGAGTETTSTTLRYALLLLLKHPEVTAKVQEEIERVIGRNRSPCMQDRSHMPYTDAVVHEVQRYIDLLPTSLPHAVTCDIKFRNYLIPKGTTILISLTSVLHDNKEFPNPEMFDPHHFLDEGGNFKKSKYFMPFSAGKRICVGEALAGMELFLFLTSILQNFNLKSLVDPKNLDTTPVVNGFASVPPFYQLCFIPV
In the case of `Cn1c(=O)cc(SCC(=O)N2CCCC2)c2cc(Cl)ccc21`, the inhibition is 0.1% (inactive). As for `O=C1OC(NC(=O)c2ccccc2)C(N2CCOCC2)=C1Cl` (stereo not drawn), the inhibition is -6.9% (inactive). Consider `Cc1ccc(/C=N/NC(=O)c2sccc2OCc2ccc(F)cc2)cc1`, for which the inhibition was 17.4% (inactive). For `Cc1ccc(S(=O)(=O)N/N=C\c2cc3c(cc2[N+](=O)[O-])OCO3)cc1` the value was -13% (inactive). Consider `CN(c1cccc(NC(=O)Nc2ccc(Cl)cc2)c1)S(C)(=O)=O`, for which the inhibition was 30.6% (inactive). For `CCC(C)NC(=O)CSC1=Nc2ccccc2C2=NC(CCC(=O)NCc3ccco3)C(=O)N12` (stereo not drawn), the inhibition is 67.8% (active). Take `CCc1ccc2oc(-c3ccc(N)cc3)nc2c1`: the inhibition is -59.8% (inactive). Turning to `COc1ccccc1N1CCN(C(=O)CSc2nnc(-c3ccoc3C)o2)CC1`, the inhibition is 25.8% (inactive).

Consider `CC(=O)Nc1ccc(NS(=O)(=O)c2cc(C)sc2C)cc1`, for which the inhibition was 56.5% (active). Turning to `Cc1sc(NC(=S)NC(=O)c2cccs2)nc1-c1ccc(CC(C)C)cc1`, the inhibition is 14.4% (inactive). Regarding `CCOC(=O)N1CCN(S(=O)(=O)c2cc(Br)cc3c2N(C(=O)C2CC2)CC3)CC1`, the inhibition was 50.2% (active). Take `CCc1ccc(/C=N/NC(=O)c2ccc(OC3CCCC3)cc2)s1`: the inhibition is -41.1% (inactive).

For the compound `CC(C)(C)NC(=O)Cn1cnc([N+](=O)[O-])n1`, the inhibition is -14.1% (inactive). Consider `Cn1c(SCC(=O)Nc2cccc(NC(=O)c3cccs3)c2)nnc1-c1ccncc1`, for which the inhibition is 89.8% (active). Consider `CC1(c2ccccc2Cl)NC(=O)N(CC(=O)NC(=O)NCc2ccco2)C1=O` (stereo not drawn), for which the inhibition is 67.6% (active). For `CCCNC(=O)N1CCN(C(=O)NCCC)CC1` the value was 2.7% (inactive). As to `O=C(CCSCCc1ccccn1)Nc1nccs1`, the inhibition was 81% (active). For `CCCc1nc(N)nc2c1C(=O)CC(C)(C)C2` the value was -35.3% (inactive); for `Cc1cccc(N(CC(=O)N=Nc2c(O)[nH]c3ccccc23)S(C)(=O)=O)c1C`, 44.2% (inactive). Regarding `Cc1ccc(-c2nnc(-n3nnc4ccccc43)c3ccccc23)cc1`, the inhibition is 8.4% (inactive). As to `Cc1cccc2c1N(CC(=O)OC(C)C)C(=O)C2=O`, the inhibition is 8% (inactive). On to `CCOC(=O)N1CCC(NC(=O)COc2cc(=O)n(C)c3ccccc23)CC1`, for which the inhibition was -30.2% (inactive). Regarding `CC(C)c1ccc(NC(=O)CCN2C(=O)c3ccc([N+](=O)[O-])cc3C2=O)cc1`, the inhibition was 14.3% (inactive). `CS(=O)(=O)NCc1ccc(C(=O)NCc2ccccc2)cc1`: the inhibition was -6.7% (inactive). Turning to `COc1ccc(OCC(=O)NNC(=O)c2ccc(-c3ccccc3)cc2)cc1`, the inhibition was -3.2% (inactive).

Turning to `CN(CCCC(=O)Nc1nccs1)S(=O)(=O)c1ccc(Cl)cc1`, the inhibition is 38.4% (inactive). Consider `CC1CCN(CC(=O)c2c[nH]c3ccccc23)CC1`, for which the inhibition was 4.9% (inactive). With `CCN(CC)C(=O)CSc1nnc(-c2cccc(OC)c2)o1`, the inhibition is -55.9% (inactive).

For `N#Cc1c(N)sc2c1CCN(C(=O)OCc1ccccc1)C2`, the inhibition is 97.9% (active).

With `O=C(NCc1ccco1)c1nc2ncccn2n1`, the inhibition is -9.7% (inactive). Consider `O=[N+]([O-])c1ccc(N2CCN(S(=O)(=O)c3ccc4ccccc4c3)CC2)cc1NCc1ccco1`, for which the inhibition is 27.8% (inactive). `O=C(Nc1ccccc1[N+](=O)[O-])C1C(c2ccccc2)=C1c1ccccc1`: the inhibition was 18.8% (inactive). For `O=C1N(Cc2ccc3c(c2)OCO3)c2ccccc2C1(O)c1c[nH]c2ccccc12` (stereo not drawn) the value was 79.7% (active).

For the compound `Cc1cccc(NC(=O)c2ccccc2NC(=O)C(C)(C)C)n1`, the inhibition is 11.7% (inactive). As to `COc1ccc(CCN2CNc3c(c(=O)n(C)c(=O)n3C)C2)cc1OC`, the inhibition is -29.7% (inactive). For `O=C(CCc1ccccc1)Nc1ccc(NC(=O)C2CC2)nc1`, the inhibition is 25.9% (inactive).

For `N#CC(C(=O)c1ccc(S(=O)(=O)N2CCCCCC2)cc1)c1nc2ccccc2[nH]1` (stereo not drawn), the inhibition is 67.8% (active).

Regarding `COC(=O)C(C(=O)Nc1cccc(C)n1)C1CCCCCC1` (stereo not drawn), the inhibition was 33.3% (inactive). As for `Cn1c2c(c(=O)n(C)c1=O)C(c1cccc([N+](=O)[O-])c1)Nc1ccccc1O2` (stereo not drawn), the inhibition was 50.4% (active). As for `CC(=O)c1ccc(OCCN2CCOCC2)cc1`, the inhibition was 9.9% (inactive).

As for `OCCNCCCCOc1ccccc1F`, the inhibition was -0.4% (inactive). On to `COc1cnc(SCc2ccc(Cl)c(Cl)c2)nc1Cl`, for which the inhibition is 16.5% (inactive). Consider `O=C(Cn1nnc(-c2ccccc2)n1)NCc1ccccc1`, for which the inhibition was -11.3% (inactive). Turning to `CC(=O)NNc1cc(=O)c2c(=O)n(C)c(=O)n(C)c2[nH]1`, the inhibition was 6.5% (inactive). With `CCCCn1c(CN2CCN(CCO)CC2)nc2ccccc21`, the inhibition was 1.5% (inactive). In the case of `COc1cc(/C=C2/C(=O)ON=C2C)ccc1OCc1ccccc1F`, the inhibition is -5.4% (inactive). As for `CCCC(=O)N1c2ccccc2NC2=C(C(=O)CCC2)C1c1ccc(F)cc1` (stereo not drawn), the inhibition was 8.5% (inactive).

Consider `Cc1nc2ccc(NC(=O)C(F)(F)F)cc2o1`, for which the inhibition is 4.8% (inactive). As for `CCOC(=O)c1cccc(NC(=O)CCc2c(C)nc3ncnn3c2C)c1`, the inhibition was 15.2% (inactive). For the compound `COc1ccccc1Nc1nc(N)nc(CN(C)C2CCCCC2)n1`, the inhibition was -18.4% (inactive). In the case of `CCCC(CCC(=O)OC)(C(=O)OCC)c1csc(N)n1` (stereo not drawn) it was 30.1% (inactive). Take `c1n[nH]c(NCc2ccc3c(c2)OCO3)n1`: the inhibition was 1% (inactive). In the case of `Cc1nc2nc(CSc3nc4ccccc4s3)cc(=O)n2[nH]1` it was 60.1% (active); in that of `CCOc1nnc(C)c2c(C)n(-c3cccc(Cl)c3)nc12`, 28.6% (inactive); in that of `Cc1nnc(NC(=O)Nc2ccc(Cl)c(Cl)c2)s1`, 48.4% (inactive). Consider `CCc1cc(=O)oc2cc(C)cc(OC(C)C(=O)O)c12` (stereo not drawn), for which the inhibition was -7.1% (inactive). For `Cc1nn2c(c1-c1ccccc1)N=C(c1ccco1)CC2c1ccccc1` (stereo not drawn) the value was 63.5% (active). `CCCc1ccc(OCc2ccc(C(=O)N/N=C/c3cccc([N+](=O)[O-])c3)o2)c(OC)c1`: the inhibition is -10.7% (inactive). Take `CCC(C)NC(=O)c1cc(Cl)ccc1OC` (stereo not drawn): the inhibition was -166% (inactive). For `O=c1[nH]n(-c2cccc(Cl)c2)c2ncccc12`, the inhibition was -10.7% (inactive). `CCNC(=O)CN(c1ccc(C)cc1)S(=O)(=O)c1ccc(SC)cc1`: the inhibition was 26.9% (inactive). In the case of `Cc1cc2c(cc1C)N(C(=O)CN1C(=O)c3ccccc3C1=O)C(C)(C)c1ssc(=S)c1-2` it was 78.2% (active).

As to `COc1ccc2[nH]c3ccc(OC)cc3c2c1`, the inhibition was 26.8% (inactive).

As to `O=C(CSc1nc(-c2ccco2)cc(C(F)(F)F)n1)NCc1cccs1`, the inhibition was 7.6% (inactive). For `Cc1ccc(OCC(=O)Nn2cnc3ccccc32)cc1` the value was 6.6% (inactive); for `COc1cccc(/C=N\Nc2nncc(-c3ccccc3)n2)c1`, 5.6% (inactive); for `CC(Oc1ccc(Cl)cc1Cl)C(=O)/C=C/N(C)C` (stereo not drawn), 23% (inactive). Consider `CCOCCCNC(=O)C(NC(=O)c1ccc(=O)[nH]c1)c1ccc(C)cc1` (stereo not drawn), for which the inhibition was 16.2% (inactive).

For `O=C(CN1C(=O)CSc2ncccc21)N1CCOCC1`, the inhibition is 41.4% (inactive).

As for `COC(=O)[C@H](Cc1ccccc1)NC(=O)Nc1ccc(S(N)(=O)=O)cc1`, the inhibition was 1.6% (inactive). Consider `COc1cccc(N2C(=O)CC(N3CCN(S(=O)(=O)c4ccccc4)CC3)C2=O)c1` (stereo not drawn), for which the inhibition is 6.5% (inactive). With `O=C(NCc1cccs1)c1ccc2c(c1)ncn2C1CCCC1`, the inhibition was 25.4% (inactive). Turning to `O=c1onc(-c2cccs2)n1Cc1ccccc1`, the inhibition is 4.9% (inactive). For `C=C(C)COc1ccc(-c2n[nH]c(C)c2-c2ccccc2)c(O)c1`, the inhibition was 26.2% (inactive). Regarding `Cc1nc2ccc(S(=O)(=O)NCC(=O)NCCN3CCCCC3C)cc2s1` (stereo not drawn), the inhibition was 8.5% (inactive).

`Cc1cc(=O)[nH]c(SCC(=O)N2c3ccccc3CC2C)n1` (stereo not drawn): the inhibition was 8% (inactive).

As to `O=C(Cc1ccc(S(=O)(=O)N2CCOCC2)s1)NCCC(c1ccccc1)c1ccccc1`, the inhibition was 71.6% (active).

With `Fc1ccc2nc(-c3ccccc3)nc(SCc3nnc(-c4ccccc4)o3)c2c1`, the inhibition is 76.7% (active). `Cc1ccc2c(c1)C(O)(CC(=O)c1cccnc1)C(=O)N2` (stereo not drawn): the inhibition is 8.4% (inactive). For the compound `COc1ccc(CN2CCCCC2C)cc1OC` (stereo not drawn), the inhibition is -9.7% (inactive). Consider `CN(C)CCNC(=O)C(C(=O)c1ccccc1)n1ccccc1=O` (stereo not drawn), for which the inhibition is -3.6% (inactive). For the compound `Cc1cc(C)c2nc(SCCC#N)nc(C)c2c1`, the inhibition was -19.9% (inactive). Consider `O=C(/C=C/NNC(=O)c1cccc(Br)c1)c1ccccc1`, for which the inhibition is 76.7% (active). Consider `CN1CCN(S(=O)(=O)c2ccc3[nH]cc(C(=O)O)c(=O)c3c2)CC1`, for which the inhibition is 2.4% (inactive). In the case of `CCn1cc(C(=O)NCC2CCCO2)c(=O)c2cc(S(=O)(=O)N3CCCCC3)ccc21` (stereo not drawn), the inhibition was 44% (inactive). Regarding `CCCNC(=O)c1ccc(Cl)c(Cl)c1`, the inhibition is -10.8% (inactive). Consider `COc1ccc(C(=O)n2nc(-c3ccc(Cl)cc3)nc2N)cc1OC`, for which the inhibition was -12.4% (inactive).

Turning to `Cc1[nH]n(-c2ccc([N+](=O)[O-])cc2)c(=O)c1C=NCCN1CCN(C(=O)c2ccccc2F)CC1`, the inhibition is 16.8% (inactive).

With `CC(C)c1ccc(N2CC(C(=O)Nc3nccs3)CC2=O)cc1` (stereo not drawn), the inhibition is 78.1% (active). For `Cn1c(=N)n(CC(O)c2ccccc2)c2ccccc21` (stereo not drawn), the inhibition was -27.2% (inactive). For `CC(C)C(=O)N1CCN(c2nc(-c3ccccc3)c3c(c2C#N)CC(C)(C)OC3)CC1` the value was 97.1% (active); for `COc1cccc(OCCOc2cccc(/C=N/n3cnnc3)c2)c1`, 40% (inactive). With `COc1ccc(CCN(C)CCN2C(=O)c3ccccc3C2=O)cc1OC`, the inhibition is -9.6% (inactive). As for `O=c1c2ccccc2oc2nc3n(c(=O)c12)CCCS3`, the inhibition was -21.3% (inactive). `O=S(=O)(NCc1ccccc1Cl)c1cnc[nH]1`: the inhibition was 28.8% (inactive). Turning to `Cc1nn(-c2ccccn2)c2c1C(c1ccncc1)C1=C(CC(C)(C)CC1=O)N2` (stereo not drawn), the inhibition is 79.7% (active). For `Cc1oc(-c2ccccc2F)nc1CS(=O)(=O)CC(=O)NCCCN(C)C1CCCCC1`, the inhibition was -10.6% (inactive). With `CCOC(=O)c1nnn(-c2nonc2-n2cccc2)c1CN1CCOCC1`, the inhibition was 16.6% (inactive).
